Results with a measured potency or affinity are listed apart. Calls of active or inactive are those of the source.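 The calls were made as follows: active = viability loss whose fitted half-maximal concentration is at most twice the top valid tested dose; inconclusive = flat curve with 30 to 70% loss, or poor fit; inactive = the rest.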
Assay: viability loss in HepG2 liver cells – cell-based, ATP luminescence, cherry-pick, set 6, cytotoxicity control, dose response (AID 1053125);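 also: negative values mean loss of viability signal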
Settings: ATP luminescence (CellTiter-Glo), 72 h; series mostly up to 26 µM

Row | SMILES | outcome
1 | CN1CCN(c2nc3ccccn3c(=O)c2/C=C(\C#N)S(=O)(=O)c2ccccc2)CC1 | inactive
2 | O=C(c1cccc(Cl)c1)N1CCC(=O)N(C(COCc2ccccc2)Cc2ccccc2)CC1 (stereo not given) | inactive
3 | Cc1c(C(=O)NCc2ccc(Cl)c(Cl)c2)sc(=O)n1Cc1cccc(F)c1 | inactive
4 | Cn1cccc1/C=N/NC(=O)c1sc2cc(Cl)ccc2c1Cl | inactive
5 | Cc1ccc2c(c1)N(C(=O)CCC(=O)NCCCN1CCOCC1)CC(C)O2 (stereo not given) | inactive
6 | S=c1[nH]c2ccc(Cc3ccc4[nH]c(=S)[nH]c4c3)cc2[nH]1 | inactive
7 | CCOc1ccc2nc(NCCCNC(=O)c3cc(OC)c(OC)c(OC)c3)c(C#N)cc2c1 | inactive
8 | CCn1c(=NC(=O)CSC(C)=O)sc2cc(OC)ccc21 | inactive
9 | O=C(/C=C/c1ccccc1)C1=C(O)C(=O)N(CCO)C1c1ccc2c(c1)OCO2 (stereo not given) | inactive
10 | Cc1cc(=O)oc2cc(OC(=O)c3cncc(Br)c3)ccc12 | inactive
11 | Cc1ccc(O)c(NC(=S)NC(=O)COc2ccc(Br)cc2)c1 | inactive
12 | CCc1cccc(C)c1NC(=S)NCc1ccc2c(c1)cc(C)n2C | inactive
13 | C=CCc1c(O)c(CC)cc2c(C)cc(=O)oc12 | inactive
14 | Cc1ccc2nc3c(cc(C(N)=S)c(=N)n3CCCOC(C)C)c(=O)n2c1 | inactive
15 | O=C(COC(=O)c1cc(S(=O)(=O)N2CCCCC2)ccc1N1CCOCC1)c1ccccc1Cl | inactive
16 | C=Cc1ccc(Cn2c(C)c(C(=O)NCc3cccc(C)c3)sc2=O)cc1 | inactive
17 | CC(=O)c1sc(N/N=C\c2ccc(N(C)C)cc2)nc1C | inactive
18 | Cc1cccn2c(=O)c3cc(C(=O)NCC4CCCO4)c(=N)n(CC4CCCO4)c3nc12 (stereo not given) | inactive

Row | SMILES | outcome
19 | COc1ccc(C(=O)c2sc3nc(-c4ccc(OC)cc4)ccc3c2N)cc1 | inactive
20 | CC(=O)NNc1cc(N2CCOCC2)nc(N2CCOCC2)n1 | inactive
21 | CCN(CC)c1ccc2cc(C(N)=O)c(=O)oc2c1 | inactive
22 | COc1ccc(C2CC(c3ccccc3)=NN2c2ccc(C(N)=O)cc2)cc1 (stereo not given) | inactive
23 | CC(=O)c1cc2c(ccc3ccccc32)oc1=O | inactive
24 | COc1cc(C(=O)NCCCNc2nc3c(C)cc(C)cc3cc2C#N)cc(OC)c1OC | inactive
25 | N#Cc1c2ccc(OCC(N)=O)cc2n2ccccc12 | inactive
26 | O=C(CCCN1C(=O)CSc2ncccc21)N1CCN(Cc2ccccc2)CC1 | inactive
27 | CCCCn1nc(NC(=O)c2cccs2)c2cc3cc(OC)ccc3nc21 | inactive
28 | CCCCN1C=C(C(=O)OC)C(c2ccccc2Cl)C(C(=O)OC)=C1 | inactive
29 | CCOC1=NN(c2ncc(C(F)(F)F)cc2Cl)C(=O)C1 | inactive
30 | COc1cccc(N2CCN(C(=O)C3CCCN(S(=O)(=O)c4cnc[nH]4)C3)CC2)c1 (stereo not given) | inactive
31 | CCCN1CCc2c(sc(NC(=O)C3CCN(S(=O)(=O)c4cccs4)CC3)c2C(N)=O)C1 | inactive
32 | CCCCN(CCCC)CC(O)Cn1c2ccccc2c(=O)c2ccccc21 (stereo not given) | inactive
33 | O=[N+]([O-])c1cccc(-c2n[nH]c(=S)n2-c2ccc(Br)cc2)c1 | inactive
34 | O=c1oc2c(CN3CCCCC3)c(O)ccc2cc1-c1nc2ccccc2[nH]1 | inactive
35 | O=c1[nH]c2ccccc2nc1/C=C/c1ccccc1 | inactive
